# Results: PubChem BioAssay (EPA / NIEHS)
# Records with an inconclusive call do not appear. Calls of active or inactive are those of the source. How the source made its calls, unless noted: active means hit-call score of the fitted dose curve at least 0.9, where 1 is the maximum; inconclusive means response in the unintended direction; inactive means score below 0.9.
# How the values were obtained:
# [1] = BSK_4H_Eotaxin3: BioMAP Diversity Plus: 4H Assay for Eotaxin 3 Biomarker Activity (AID 2283000; active means hit-call score of the fitted dose curve at least 0.9, where 1 is the maximum; inactive means score below 0.9;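 on outcome: CCL26 protein level quantified by ELISA in parallel with SRB cytotoxicity check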); conditions: primary human endothelial cells (HUVEC); actives raise or lower the signal
# In short: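 ELISA quantitation of CCL26 (Eotaxin-3) protein from chemically dosed human vascular endothelial cells at 24 h; increases and decreases both scored relative to DMSO-treated baseline.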
# [2] = molecular target: human Peroxisome Proliferator-activated Receptor alpha (PPARa), PPARA (gene 5465) (UniProt Q07869); test: ATG_PPARa_TRANS: Attagene TRANS-FACTORIAL HepG2 Assay for human Peroxisome Proliferator-activated Receptor alpha (PPARa) (AID 2283001);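 on AC50: potency for gain of reporter signal over DMSO so agonist or activator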
# In short: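 HepG2 cells transiently transfected with multiplexed GAL4-UAS reporter units and chimeric NR-Gal4 constructs were dosed for 24 h. Reporter mRNA was measured by RT-PCR with fluorescent labelling and capillary electrophoresis; gain of signal fitted against DMSO.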
# [3] = molecular target: human Peroxisome Proliferator-activated Receptor delta (PPARd), PPARD (gene 5467) (UniProt Q03181); test: ATG_PPARd_TRANS: Attagene TRANS-FACTORIAL HepG2 Assay for human Peroxisome Proliferator-activated Receptor delta (PPARd) (AID 2283002)
# In short: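 Multiplexed trans-activation format: HepG2 liver cells expressing exogenous NR-Gal4 chimeras and GAL4-UAS reporters were exposed for 24 h. Reporter mRNA was detected by RT-PCR with capillary electrophoresis fluorescence; activity fitted as gain of signal relative to DMSO.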
# [4] = read-out: Intercellular Adhesion Molecule 1 (ICAM1), ICAM1 (gene 3383); test: BSK_3C_ICAM1: BioMAP Diversity Plus: 3C Assay for Intercellular Adhesion Molecule 1 (ICAM1) Biomarker Activity (AID 2283003; active means hit-call score of the fitted dose curve at least 0.9, where 1 is the maximum; inactive means score below 0.9); conditions: primary human endothelial cells (HUVEC); actives raise or lower the signal
# In short: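 Primary human umbilical vein endothelial cells in the BioMAP 3C system were exposed to chemicals for 24 h, then ICAM-1 was quantified by ELISA. Activity was fitted bidirectionally against the DMSO negative control baseline.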
# [5] = molecular target: Retinoic acid receptor alpha (Homo sapiens) (UniProt P10276); test: ATG_RARa_TRANS: Attagene TRANS-FACTORIAL HepG2 Assay for human Retinoic Acid Receptor alpha (RARa) (AID 2283005)
# In short: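 HepG2 cells transiently transfected with multiple reporter units expressing chimeric RARα-GAL4 fusion, with GAL4-UAS-driven reporters. After 24 h compound exposure, reporter mRNA induction quantified by RT-PCR and capillary electrophoresis with fluorescent labeling; gain-of-signal fitted relative to DMSO control.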
# [6] = BSK_3C_Proliferation: Cell Proliferation Assessment in the BioMAP Diversity Plus: 3C Assay (AID 2283006; active means hit-call score of the fitted dose curve at least 0.9, where 1 is the maximum; inactive means score below 0.9;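 on AC50: potency may reflect either rise or fall in cell number versus DMSO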); conditions: primary human endothelial cells (HUVEC)
# In short: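 Human umbilical vein endothelial cells were grown sub-confluent and exposed to chemical for 48 h, then fixed with 10% TCA and stained with 0.1% sulforhodamine B; absorbance at 560 nm gave relative cell number, fitted bidirectionally against DMSO baseline.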
# [7] = molecular target: Peroxisome proliferator-activated receptor gamma (Homo sapiens) (UniProt P37231); test: ATG_PPARg_TRANS: Attagene TRANS-FACTORIAL HepG2 Assay for human Peroxisome Proliferator-activated Receptor-gamma (PPARg) (AID 2283007)
# In short: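 Multiplexed reporter transcription units in HepG2, 24 h dosing, reporter transcripts quantified by fluorescent RT-PCR and capillary electrophoresis. Increase over DMSO scored.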
# [8] = molecular target: Nuclear receptor subfamily 1 group I member 2 (Homo sapiens) (UniProt O75469); test: ATG_PXR_TRANS: Attagene TRANS-FACTORIAL HepG2 Assay for human Pregnane X Receptor (PXR) (AID 2283008)
# In short: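 HepG2 cells transiently transfected with GAL4-UAS reporter units and PXR-Gal4 chimera, exposed 24 h. Reporter mRNA quantified by RT-PCR, fluorescent labelling, HpaI digestion and capillary electrophoresis; gain of signal vs DMSO.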
# [9] = molecular target: human Retinoic Acid Receptor beta (RARb), RARB (gene 5915) (UniProt P10826); test: ATG_RARb_TRANS: Attagene TRANS-FACTORIAL HepG2 Assay for human Retinoic Acid Receptor beta (AID 2283004)
# In short: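 Fluorescent capillary-electrophoresis detection of GAL4-UAS reporter mRNA defines the endpoint, with induction over DMSO-treated wells scored as activity. Transiently transfected human hepatoma HepG2 cells expressing exogenous NR–Gal4 proteins are exposed to test chemicals for 24 h.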
# [10] = molecular target: human Retinoic Acid Receptor gamma (RARg), RARG (gene 5916) (UniProt P13631); test: ATG_RARg_TRANS: Attagene TRANS-FACTORIAL HepG2 Assay for human Retinoic Acid Receptor gamma (RARg) (AID 2283009)
# In short: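 HepG2 cells transiently transfected with multiplexed reporter units expressing chimeric RARg-GAL4 and GAL4-UAS-driven reporters; 24 h compound exposure. Reporter mRNA quantified by RT-PCR with fluorescent labelling and capillary electrophoresis; gain-of-signal fitted relative to DMSO baseline.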
# human Retinoic Acid Receptor gamma (RARg), RARG (gene 5916), sequence (P13631 whole entry, looked up, the tested form may be a part): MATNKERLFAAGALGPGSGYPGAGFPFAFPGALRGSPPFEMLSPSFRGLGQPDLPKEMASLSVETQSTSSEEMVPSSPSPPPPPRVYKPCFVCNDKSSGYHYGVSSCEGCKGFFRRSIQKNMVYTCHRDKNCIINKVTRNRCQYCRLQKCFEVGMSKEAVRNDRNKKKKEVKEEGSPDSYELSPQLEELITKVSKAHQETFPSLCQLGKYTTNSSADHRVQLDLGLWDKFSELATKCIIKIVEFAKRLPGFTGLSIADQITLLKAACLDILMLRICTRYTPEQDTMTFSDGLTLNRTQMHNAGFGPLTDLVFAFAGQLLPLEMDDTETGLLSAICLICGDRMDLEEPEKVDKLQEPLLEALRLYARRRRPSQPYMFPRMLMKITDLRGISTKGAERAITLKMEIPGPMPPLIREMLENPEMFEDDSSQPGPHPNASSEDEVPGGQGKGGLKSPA
# human Peroxisome Proliferator-activated Receptor alpha (PPARa), PPARA (gene 5465), sequence (Q07869 whole entry, looked up, the tested form may be a part): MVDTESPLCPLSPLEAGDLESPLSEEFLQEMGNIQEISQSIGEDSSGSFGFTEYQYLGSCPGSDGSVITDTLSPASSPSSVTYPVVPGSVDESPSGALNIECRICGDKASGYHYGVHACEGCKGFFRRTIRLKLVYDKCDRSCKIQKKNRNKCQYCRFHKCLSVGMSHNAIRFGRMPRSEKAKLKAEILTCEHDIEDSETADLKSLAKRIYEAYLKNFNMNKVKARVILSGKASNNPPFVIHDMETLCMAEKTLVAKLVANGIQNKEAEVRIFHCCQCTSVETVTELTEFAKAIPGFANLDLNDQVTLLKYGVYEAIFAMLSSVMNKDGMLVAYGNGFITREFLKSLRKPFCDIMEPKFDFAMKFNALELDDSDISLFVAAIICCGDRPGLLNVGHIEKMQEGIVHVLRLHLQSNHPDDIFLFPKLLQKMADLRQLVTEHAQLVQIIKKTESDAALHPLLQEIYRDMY
# Retinoic acid receptor alpha (Homo sapiens), sequence (P10276 whole entry, looked up, the tested form may be a part): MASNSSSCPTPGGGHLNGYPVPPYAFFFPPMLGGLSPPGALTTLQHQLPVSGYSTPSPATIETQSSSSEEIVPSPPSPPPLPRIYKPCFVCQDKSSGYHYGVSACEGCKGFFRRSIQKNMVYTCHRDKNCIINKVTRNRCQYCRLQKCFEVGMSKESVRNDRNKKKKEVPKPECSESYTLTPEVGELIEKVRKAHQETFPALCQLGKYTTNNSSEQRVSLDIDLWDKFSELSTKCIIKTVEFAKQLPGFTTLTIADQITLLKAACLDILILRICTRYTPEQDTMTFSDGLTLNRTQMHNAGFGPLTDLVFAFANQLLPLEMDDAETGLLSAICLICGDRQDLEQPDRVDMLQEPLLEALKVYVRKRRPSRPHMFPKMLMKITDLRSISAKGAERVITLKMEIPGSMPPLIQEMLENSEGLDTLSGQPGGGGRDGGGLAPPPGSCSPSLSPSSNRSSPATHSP
# human Retinoic Acid Receptor beta (RARb), RARB (gene 5915), sequence (P10826 whole entry, looked up, the tested form may be a part): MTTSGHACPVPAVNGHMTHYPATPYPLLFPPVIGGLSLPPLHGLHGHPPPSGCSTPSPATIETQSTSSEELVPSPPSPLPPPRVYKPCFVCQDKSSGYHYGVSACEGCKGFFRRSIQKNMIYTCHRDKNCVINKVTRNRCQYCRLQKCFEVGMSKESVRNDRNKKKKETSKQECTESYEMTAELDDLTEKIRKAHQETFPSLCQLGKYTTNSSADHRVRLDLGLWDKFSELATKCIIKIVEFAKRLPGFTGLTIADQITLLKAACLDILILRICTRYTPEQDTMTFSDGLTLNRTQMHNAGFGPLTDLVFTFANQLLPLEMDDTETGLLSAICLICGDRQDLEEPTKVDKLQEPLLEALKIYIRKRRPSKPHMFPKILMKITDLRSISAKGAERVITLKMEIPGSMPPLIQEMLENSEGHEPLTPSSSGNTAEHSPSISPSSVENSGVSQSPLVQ
# Nuclear receptor subfamily 1 group I member 2 (Homo sapiens), sequence (O75469 whole entry, looked up, the tested form may be a part): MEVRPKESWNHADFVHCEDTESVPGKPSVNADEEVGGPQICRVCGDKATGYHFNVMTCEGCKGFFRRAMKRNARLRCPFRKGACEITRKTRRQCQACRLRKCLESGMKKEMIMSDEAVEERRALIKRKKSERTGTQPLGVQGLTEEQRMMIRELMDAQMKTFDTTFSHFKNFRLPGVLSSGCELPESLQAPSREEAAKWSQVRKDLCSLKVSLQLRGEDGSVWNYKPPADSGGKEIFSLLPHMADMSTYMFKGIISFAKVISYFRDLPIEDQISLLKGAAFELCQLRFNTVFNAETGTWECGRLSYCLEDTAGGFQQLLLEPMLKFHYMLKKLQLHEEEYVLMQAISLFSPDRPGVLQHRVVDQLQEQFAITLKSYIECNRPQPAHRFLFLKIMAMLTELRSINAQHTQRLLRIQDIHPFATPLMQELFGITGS
# Peroxisome proliferator-activated receptor gamma (Homo sapiens), sequence (P37231 whole entry, looked up): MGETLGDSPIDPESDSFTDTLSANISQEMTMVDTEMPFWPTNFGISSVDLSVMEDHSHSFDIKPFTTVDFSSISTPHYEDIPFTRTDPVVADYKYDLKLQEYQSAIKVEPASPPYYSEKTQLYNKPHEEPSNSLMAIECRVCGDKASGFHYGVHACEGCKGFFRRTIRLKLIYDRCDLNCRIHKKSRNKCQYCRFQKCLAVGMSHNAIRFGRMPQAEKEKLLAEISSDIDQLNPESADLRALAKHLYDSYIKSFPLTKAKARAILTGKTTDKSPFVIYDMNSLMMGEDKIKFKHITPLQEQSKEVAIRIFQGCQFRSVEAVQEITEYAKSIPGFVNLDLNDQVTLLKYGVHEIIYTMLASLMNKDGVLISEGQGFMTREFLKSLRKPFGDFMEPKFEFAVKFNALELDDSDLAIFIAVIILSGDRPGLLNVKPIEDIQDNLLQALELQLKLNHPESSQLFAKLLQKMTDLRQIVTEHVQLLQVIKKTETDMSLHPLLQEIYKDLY
# human Peroxisome Proliferator-activated Receptor delta (PPARd), PPARD (gene 5467), sequence (Q03181 whole entry, looked up, the tested form may be a part): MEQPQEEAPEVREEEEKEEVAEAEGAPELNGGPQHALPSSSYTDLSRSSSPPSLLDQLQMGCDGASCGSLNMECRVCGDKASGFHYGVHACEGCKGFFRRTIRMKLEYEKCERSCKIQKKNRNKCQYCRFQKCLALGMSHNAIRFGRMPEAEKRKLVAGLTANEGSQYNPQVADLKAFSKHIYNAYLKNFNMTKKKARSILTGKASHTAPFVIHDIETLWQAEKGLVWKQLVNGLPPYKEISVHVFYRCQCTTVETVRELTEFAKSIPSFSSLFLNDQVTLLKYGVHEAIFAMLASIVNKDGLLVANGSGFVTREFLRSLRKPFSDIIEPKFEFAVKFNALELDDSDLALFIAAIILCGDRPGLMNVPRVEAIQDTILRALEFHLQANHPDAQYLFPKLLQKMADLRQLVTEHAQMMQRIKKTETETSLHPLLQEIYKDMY
structure (smiles),measurement,setting,value
S=P(N1CC1)(N1CC1)N1CC1,outcome,[1],inactive
same,outcome,[2],inactive
same,outcome,[3],inactive
same,outcome,[4],inactive
same,outcome,[5],inactive
same,AC50,[6],13.1 µM (active)
same,outcome,[7],inactive
same,outcome,[8],inactive
CCN(CC)C(=S)SSC(=S)N(CC)CC,AC50,[1],32.3 µM (active)
same,outcome,[2],inactive
same,outcome,[3],inactive
same,AC50,[4],34.9 µM (active)
same,AC50,[8],49.6 µM (active)
C[C@@H](Oc1ccc(CNC(=O)c2cccnc2Oc2ccc3c(c2)OCO3)c(F)c1)C(=O)O,outcome,[1],inactive
same,outcome,[2],inactive
same,outcome,[3],inactive
same,outcome,[4],inactive
same,outcome,[6],inactive
same,AC50,[7],24.3 µM (active)
same,outcome,[8],inactive
OCc1ccccc1,outcome,[1],inactive
same,outcome,[2],inactive
same,outcome,[4],inactive
same,outcome,[9],inactive
same,outcome,[5],inactive
same,outcome,[6],inactive
Cn1cc[nH]c1=S,outcome,[1],inactive
same,outcome,[2],inactive
same,outcome,[3],inactive
same,outcome,[4],inactive
same,outcome,[9],inactive
same,outcome,[6],inactive
O=C(O)c1ccc2c(c1)nc(C(=O)NC1CCN(C3CC3)CC1)n2Cc1cc(-c2ccc(Cl)s2)on1,outcome,[1],inactive
same,outcome,[2],inactive
same,outcome,[3],inactive
same,outcome,[4],inactive
same,outcome,[6],inactive
C[Si](C)(C)C(F)(F)C(F)(F)C(F)(F)F,outcome,[1],inactive
same,outcome,[2],inactive
same,outcome,[3],inactive
same,outcome,[4],inactive
same,outcome,[9],inactive
same,outcome,[5],inactive
same,outcome,[6],inactive
same,outcome,[8],inactive
same,outcome,[10],inactive
Cc1nccn1-c1ccc(Sc2cccc(C3(C(N)=O)CCOCC3)c2)cc1,outcome,[1],inactive
same,outcome,[2],inactive
same,outcome,[3],inactive
same,outcome,[4],inactive
same,outcome,[9],inactive
same,outcome,[5],inactive
same,AC50,[6],11.1 µM (active)
same,AC50,[7],1.85 µM (active)
same,outcome,[8],inactive
same,outcome,[10],inactive
Cc1ncc([C@@H](CCCCCCc2ccc3c(n2)NCCC3)CC(=O)O)cn1,outcome,[1],inactive
same,AC50,[2],19.8 µM (active)
same,outcome,[3],inactive
same,outcome,[4],inactive
same,AC50,[6],2.14 µM (active)
same,outcome,[8],inactive
FC(F)(F)C(F)(F)C(F)(F)C(F)(F)C(F)(F)C(F)(F)I,outcome,[1],inactive
same,outcome,[2],inactive
same,outcome,[3],inactive
same,outcome,[4],inactive
same,outcome,[6],inactive
same,outcome,[8],inactive
CCn1nc(C)c2c1C(=O)NCC(c1ccc(O)cc1)=N2,outcome,[1],inactive
same,outcome,[2],inactive
same,outcome,[3],inactive
same,outcome,[4],inactive
same,AC50,[6],20 µM (active)
same,AC50,[7],8.02 µM (active)
same,outcome,[8],inactive
O=S(=O)(O)c1ccc(N=Nc2c(O)ccc3cc(S(=O)(=O)O)ccc23)cc1,outcome,[1],inactive
same,outcome,[2],inactive
same,outcome,[3],inactive
same,outcome,[4],inactive
same,outcome,[5],inactive
same,outcome,[6],inactive
same,outcome,[8],inactive
O=S1(=O)CCCO1,outcome,[1],inactive
same,outcome,[2],inactive
same,outcome,[3],inactive
same,outcome,[4],inactive
same,outcome,[6],inactive
Cc1cccc(O)c1C,outcome,[1],inactive
same,outcome,[2],inactive
same,outcome,[3],inactive
same,outcome,[4],inactive
same,outcome,[9],inactive
same,outcome,[5],inactive
same,outcome,[6],inactive
same,outcome,[8],inactive
same,outcome,[10],inactive
O=C(O)c1cccc(C(=O)O)c1,outcome,[1],inactive
same,outcome,[2],inactive
same,outcome,[4],inactive
same,outcome,[9],inactive
same,outcome,[5],inactive
same,outcome,[6],inactive
O=S(=O)(O)CCC(F)(F)C(F)(F)C(F)(F)C(F)(F)C(F)(F)C(F)(F)F,outcome,[1],inactive
same,outcome,[2],inactive
same,outcome,[3],inactive
same,outcome,[4],inactive
same,outcome,[9],inactive
same,outcome,[5],inactive
same,outcome,[6],inactive
same,outcome,[8],inactive
same,outcome,[10],inactive
FC(F)=C(F)C(F)(F)C(F)(F)C(F)(F)C(F)(F)C(F)(F)C(F)(F)F,outcome,[1],inactive
same,outcome,[2],inactive
same,outcome,[3],inactive
same,outcome,[4],inactive
same,outcome,[9],inactive
same,outcome,[5],inactive
same,outcome,[6],inactive
same,outcome,[8],inactive
same,outcome,[10],inactive
C=CCc1cc(S(=O)(=O)c2ccc(O)c(CC=C)c2)ccc1O,AC50,[1],27.1 µM (active)
same,outcome,[2],inactive
same,outcome,[3],inactive
same,AC50,[4],29.3 µM (active)
same,AC50,[6],25.8 µM (active)
same,AC50,[8],3.16 µM (active)
OCc1c[nH]c2ccccc12,AC50,[1],6.67 µM (active)
same,outcome,[2],inactive
same,outcome,[3],inactive
same,outcome,[4],inactive
same,outcome,[5],inactive
same,AC50,[6],9.76 µM (active)
same,AC50,[7],7.94 µM (active) [middle of 5 runs]
same,AC50,[8],1.89 µM (active) [middle of 5 runs]
same,outcome,[10],inactive
CCCCN1C(=O)[C@@H]([C@H](O)C2CCCCC2)NC(=O)C12CCN(Cc1ccc(Oc3ccc(C(=O)O)cc3)cc1)CC2,outcome,[1],inactive
same,outcome,[2],inactive
same,outcome,[3],inactive
same,outcome,[4],inactive
same,AC50,[6],28.2 µM (active)
same,outcome,[8],inactive
OCC(CO)(CO)CO,outcome,[1],inactive
same,outcome,[2],inactive
same,outcome,[3],inactive
same,outcome,[4],inactive
same,outcome,[6],inactive
same,outcome,[7],inactive
same,outcome,[8],inactive
NCC(F)(F)C(F)(F)C(F)(F)C(F)(F)F,outcome,[1],inactive
same,outcome,[2],inactive
same,outcome,[3],inactive
same,outcome,[4],inactive
same,outcome,[6],inactive
same,outcome,[8],inactive
NNC(=O)c1ccncc1,outcome,[1],inactive
same,outcome,[2],inactive
same,outcome,[3],inactive
same,outcome,[4],inactive
same,outcome,[6],inactive
same,outcome,[8],inactive
c1ccc2cc3ccccc3cc2c1,outcome,[1],inactive
same,outcome,[2],inactive
same,outcome,[3],inactive
same,outcome,[4],inactive
same,outcome,[9],inactive
same,outcome,[6],inactive
same,outcome,[8],inactive
same,outcome,[10],inactive
CCCCCCCC1CCC(=O)O1 (stereo not drawn),outcome,[1],inactive
same,outcome,[2],inactive
same,outcome,[3],inactive
same,outcome,[4],inactive
same,outcome,[5],inactive
same,outcome,[6],inactive
same,outcome,[8],inactive
same,outcome,[10],inactive
CC(C)c1nnc2ccc(-c3ocnc3-c3cc(F)ccc3F)cn12,outcome,[1],inactive
same,outcome,[2],inactive
same,outcome,[3],inactive
same,outcome,[4],inactive
same,outcome,[9],inactive
same,outcome,[5],inactive
same,outcome,[6],inactive
same,outcome,[7],inactive
same,outcome,[8],inactive
same,outcome,[10],inactive
OCCC(F)(F)C(F)(F)C(F)(F)C(F)(F)F,outcome,[1],inactive
same,outcome,[2],inactive
same,outcome,[3],inactive
same,outcome,[4],inactive
same,outcome,[9],inactive
same,outcome,[5],inactive
same,outcome,[6],inactive
same,outcome,[8],inactive
same,outcome,[10],inactive
O=C(Cl)C(F)(F)C(F)(F)C(F)(F)C(=O)Cl,outcome,[1],inactive
same,outcome,[2],inactive
same,outcome,[3],inactive
same,outcome,[4],inactive
same,outcome,[9],inactive
same,outcome,[5],inactive
same,outcome,[6],inactive
same,outcome,[8],inactive
same,outcome,[10],inactive
CC1(C)C(=O)N(Cl)C(=O)N1Cl,outcome,[1],inactive
same,outcome,[2],inactive
same,outcome,[4],inactive
same,outcome,[6],inactive
COc1cc(C(C)C)c2c(c1)S(=O)(=O)N(COc1cc(=O)n3cccc(OCCN4CCCCC4)c3n1)C2=O,AC50,[1],8.57 µM (active)
same,outcome,[2],inactive
same,outcome,[4],inactive
same,outcome,[9],inactive
same,AC50,[6],4.63 µM (active)
same,AC50,[8],0.836 µM (active)
same,outcome,[10],inactive
CNC(C)=O,outcome,[1],inactive
same,outcome,[3],inactive
same,outcome,[4],inactive
same,outcome,[6],inactive
C[C@]12C=CC(=O)C=C1CC[C@H]1[C@@H]3C[C@@H](O)[C@](O)(C(=O)CO)[C@@]3(C)C[C@H](O)[C@@]12F,outcome,[1],inactive
same,outcome,[2],inactive
same,outcome,[4],inactive
same,outcome,[6],inactive
same,outcome,[8],inactive
Cc1nc(-c2ccccn2)ncc1C(=O)Nn1cc(C)c2cc(F)ccc21,outcome,[1],inactive
same,outcome,[3],inactive
same,outcome,[4],inactive
same,outcome,[9],inactive
same,outcome,[6],inactive
same,AC50,[7],7.87 µM (active)
same,AC50,[8],0.775 µM (active)
CCOC(N)=O,outcome,[1],inactive
same,outcome,[3],inactive
same,outcome,[4],inactive
same,outcome,[6],inactive
c1ccc2c(c1)-c1cccc3c1c-2cc1ccccc13,AC50,[1],0.148 µM (active)
same,outcome,[3],inactive
same,outcome,[4],inactive
same,outcome,[5],inactive
same,outcome,[6],inactive
same,outcome,[7],inactive
same,outcome,[8],inactive
same,outcome,[10],inactive
